From PubChem BioAssay
Sfp inh: blocks B. subtilis Sfp PPTase activity; Q9F4F7; Biochemical Sfp PPTase activity, qHTS; Potency, µM, for inactives: largest response in the series, negative = inhibition, most hits filed as inhibitors; hit rate 3.5% among 310,000;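 further: the enzyme is Sfp with the accession as filed and its product quenches rhodamine fluorescence; 0% = enzyme reaction without inhibitor and -100% = no enzyme wells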
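With Hepes-Na pH 7.6 buffer containing 10 mM MgCl2, Sfp (15 nM) modified BHQ-2-YbbR (12.5 uM) using rhodamine-CoA (5 uM). Two reads 30 minutes apart at 525/598 nm yielded each well's rate.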
PLK1 PBD inh: inhibitors of human PLK1 polo-box domain binding; hit rate 2.8% among 360,000; AID 720504; Potency, µM, for the others: max response, negative = inhibition, usual class: inhibitors; Plk1 PBD binding of FITC phosphopeptide, fluorescence polarization; further: series mostly up to about 57 µM; on the % scale 0 is the no-effect control and ±100 the full control effect; nearly all actives have a fitted effect of over 65% in size
Target sequence (P53350 whole entry, looked up, the tested form may be a part): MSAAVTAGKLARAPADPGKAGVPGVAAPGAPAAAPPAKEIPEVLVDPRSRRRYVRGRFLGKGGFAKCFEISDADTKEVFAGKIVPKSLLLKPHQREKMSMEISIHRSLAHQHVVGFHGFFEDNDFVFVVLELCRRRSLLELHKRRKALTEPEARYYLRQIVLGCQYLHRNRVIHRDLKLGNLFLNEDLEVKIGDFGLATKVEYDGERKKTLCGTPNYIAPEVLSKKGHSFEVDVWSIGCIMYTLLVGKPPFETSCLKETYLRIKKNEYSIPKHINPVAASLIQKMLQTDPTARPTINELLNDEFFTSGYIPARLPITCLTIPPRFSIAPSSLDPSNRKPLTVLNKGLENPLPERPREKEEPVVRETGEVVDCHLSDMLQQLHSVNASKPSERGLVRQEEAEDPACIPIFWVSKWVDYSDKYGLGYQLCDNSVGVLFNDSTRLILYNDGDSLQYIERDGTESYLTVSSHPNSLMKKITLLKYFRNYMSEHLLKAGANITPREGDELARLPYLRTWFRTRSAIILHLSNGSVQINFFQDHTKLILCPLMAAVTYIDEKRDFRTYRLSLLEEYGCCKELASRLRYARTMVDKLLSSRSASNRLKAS
BAZ2B block: blocks human BAZ2B; Q9UIF8; AlphaScreen BAZ2B-H3K14Ac peptide displacement; Potency, µM (highest dose often 114 µM), for the others: at the top dose activity change, negative = inhibition, hits mostly inhibitors; hit rate 4.4% among 360,000; further: on the % scale 0 is the no-effect control and ±100 the full control effect; nearly all actives have a fitted effect of over 60% in size
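AlphaScreen displacement: compounds (up to 110uM) incubated 30 min at room temperature with a preformed 50 nM BAZ2B/50 nM biotinylated H3K14Ac peptide complex in PBS pH 7.4 with Tween-20. Donor and acceptor beads at 10 ug/mL final added, 20 min light-protected before reading.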
G9a block: inhibitors of human histone lysine methyltransferase G9a | Potency, µM (top dose mostly 102 µM), inactives show at the highest dose activity, negative = inhibition, usual class: inhibitors | G9a H3K9 monomethylation, AlphaScreen, 2 h | hit rate 8.8% among 350,000; further: on the % scale 0 is the no-effect control and ±100 the full control effect; nearly all actives have a fitted effect of over 75% in size
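Signal arises when biotinylated H3K9 peptide, once monomethylated, bridges streptavidin donor and antibody-captured acceptor beads. Enzyme at 20 nM was preincubated 15 min with test compounds; peptide 500 nM and SAM 20 uM then reacted for 2 h.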
JMJD2A Tudor inh: blocks the human JMJD2A Tudor domain; Potency, µM (titrated, usually from 114 µM), for inactives: top-dose activity change, negative = inhibition, actives largely listed as inhibitors; O75164; AlphaScreen JMJD2A-Tudor / H3K4me3 peptide binding; AID 504339; hit rate 4.4% among 390,000; further: on the % scale 0 is the no-effect control and ±100 the full control effect; nearly all actives have a fitted effect of over 50% in size
HP1b chromo inh: blocks HP1-beta chromodomain binding to methylated histone tails | AlphaScreen HP1-beta / biotin-H3K9me3 peptide binding | Potency, µM (series often up to 114 µM), without a hit: at the highest dose activity change, negative = inhibition, actives largely listed as inhibitors | hit rate 0.56% among 390,000 | AID 540317; further: nearly all actives have a fitted effect of over 70% in size
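HP1-beta protein (50 nM final) preincubated 30 min at room temperature with biotinylated H3(1-18)K9me3 peptide (50 nM) in PBS pH 7.4, 0.01% Tween-20, then compound added for 30 min. AlphaScreen streptavidin donor/nickel chelate acceptor beads (10 ug/mL final), 30 min dark, luminescence read.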
* hit, by the source's call; ? = inconclusive; . = no result given; [ ] = remark or other dose. Shown are actives, neighbours in structure and some others; about 12% of the full set was active somewhere. The call rests on the fitted dose curve; in most records, active means well fitted curve in the direction sought with a large enough effect; inconclusive means small, poorly fitted or top-dose-only effect, or another doubt; inactive means no such curve, though single readings can be large; an effect the other way counts as inactive or inconclusive. Potency means the concentration at half of the fitted maximal effect.

SMILES	Sfp inh	PLK1 PBD inh	BAZ2B block	G9a block	JMJD2A Tudor inh	HP1b chromo inh
CN1CCN(NC(=O)CN2C(=O)/C(=C/c3c(Cl)cccc3Cl)SC2=S)CC1	-18%	-25%	?	56µM*	?	20%
Cc1cc(C)c2c(CC(=O)NNC(=O)c3ccccc3)coc2c1	8%	-5%	-2%	-1%	-1%	30%
CCc1ccccc1NC(=O)c1ccc2c(c1)nnn2C1CCCC1	.	.	-3%	-6%[59 µM]	-16%	50%
COc1ccccc1C1C(C(C)=O)=C(O)C(=O)N1CCc1ccccc1 (centres undefined)	9%	-24%	-38%	45µM*	-22%[57.1 µM]	43%
COc1cc(C)c2c(=O)cc(-c3ccccc3)oc2c1	-34%	.	.	.	.	.
COc1ccc(N2CCN(C(=O)c3ccc(Cl)c(S(=O)(=O)N4CCCC4)c3)CC2)cc1	5%	-7%	71µM*	40µM*	?	-1%
N#Cc1ccc(NC2=NS(=O)(=O)c3ccccc32)cc1	.	.	-22%	-8%[59 µM]	-8%	15%
CC(C)Cn1c(-c2ccc(Br)cc2)c[nH]c1=S	8%	17µM*	?	0.89µM*	50µM*	?
NS(=O)(=O)c1ccc(N/N=C/c2ccc(O)cc2O)c([N+](=O)[O-])c1	8%	-8%	?	.	-26%[11.4 µM]	33%
Cc1cc(NC(=O)c2c(-c3ccccc3Cl)noc2C)no1	-6%	0%	15%	-5%	-1%	21%
CC(NC(=O)/C(=C\c1ccco1)NC(=O)c1ccccc1Br)C(=O)O (centres undefined)	4%	-19%	2%	?	?	13%
CCC[C@@H]1Cc2ccccc2N1C(C)=O	.	-2%	-3%	8%[0.501 µM]	-11%	53%
Cc1ccccc1C(=O)Nc1nc(-c2ccc(Br)cc2)ns1	.	.	3%	-1%[59 µM]	14%	49%
Clc1ccc(-c2nc(CSc3ccccn3)cs2)cc1	.	-23%	.	.	.	.
O=S(=O)(Nc1ccc(N2CCCCC2)cc1)c1cccc2cccnc12	-1%	-7%	?	16µM*	-36%	?
COc1cccc(C(=O)C(=O)c2cccc(OC)c2OC)c1OC	.	-6%	.	.	-19%	8%[57 µM]
Cc1cc(C(=O)Nc2nc(C)c(C(=O)N(C)C)s2)ccc1[N+](=O)[O-]	-2%	3%	-6%	-4%[59 µM]	-12%	18%
O=C(O)CN1C(=O)/C(=C\c2cc(Br)ccc2OCc2ccc(Cl)cc2Cl)SC1=S	?	12µM*	25µM*	40%[0.501 µM]	20µM*	?
CC(C)Cc1nnc(NC(=O)CSc2ccccn2)s1	45µM*	?	-30%	45µM*	-3%	39%
COc1ccccc1NC(=O)CSc1nnc(Cc2ccccc2)o1	9%	-7%	2%	14µM*	-20%	7%
Cc1ccccc1S(=O)(=O)Cc1ccc(C(=O)N(C)C2CCCCC2)o1	8%	-6%	-17%	?	7%	47%
O=c1[nH]c2ccc(S(=O)(=O)Nc3ccccc3O)cc2[nH]1	-6%	-5%	-32%	2.2µM*	-8%	19%
CCOc1ccc(CCNCc2c(C(=O)O)c(C)n(Cc3ccccc3F)c2C)cc1	.	.	?	-8%[59 µM]	-31%	-4%
COc1cc(OC)c(NC(=O)CCn2cnc3onc(-c4ccc(F)cc4)c3c2=O)cc1Cl	.	.	6%[57.1 µM]	-24%[59 µM]	-15%	13%
COc1cc(NC(=O)c2ccccc2F)c(OC)cc1NC(=O)CN1CCOCC1	15%	2%	-34%	45µM*	-20%	19%
SMILES	Sfp inh	PLK1 PBD inh	BAZ2B block	G9a block	JMJD2A Tudor inh	HP1b chromo inh
CC(C)(C)OC(=O)NCCc1nnc(SCC(=O)Nc2cccc(Cl)c2)o1	13%	3%	9%	.	-17%	12%
O=C(Nc1ccc(C(=O)O)cc1)/C(=C\c1ccco1)NC(=O)c1ccc(Br)o1	50µM*	30µM*	-2%	35µM*	?	?
COC(=O)c1ccc(CSc2nc3ccccc3c(=O)n2Cc2ccco2)o1	16%	-11%	-5%	40µM*	-35%	8%
CC(=O)N1c2ccc(S(=O)(=O)NCCC(=O)NCc3ccc(F)cc3)cc2CC1C (centres undefined)	15%	30µM*	-11%	-6%[59 µM]	?	16%
Cc1nnc(SCC(=O)NC2CCCCC2)[nH]c1=O	-25%	-2%	1%	?	-14%	-8%
COc1ccc2c(c1)-c1nc(NC(=O)c3cccc(Br)c3)sc1CC2	.	.	-10%	?	-30%	43%
Clc1ccc(OCCCCSc2ncccn2)cc1	-27%	30µM*	146%	?	159%	303%
Nc1c(-c2ccccc2)c(CSc2nc3ccccc3[nH]2)nn1-c1ccc(C(=O)O)cc1	25%	15µM*	10%	?	22µM*	?
O=C(CSc1nnnn1-c1ccccc1)c1ccco1	8%	-24%	-9%	50µM*	-25%	39%
COc1ccc2c(c1)c1c(c(=O)n(-c3cccc(C)c3)c(=O)n1Cc1cccc(Cl)c1)n2C	.	.	-6%	-8%[59 µM]	0%	30%
C/C(N)=C(/C#N)C(=O)COC(=O)c1ccc(C#N)cc1	10%	-11%	?	22µM*	-18%	23%
O=C1CCC(=O)N1CNc1ccc(Oc2ccccc2)cc1	11%	-3%	?	?	?	2%
CS(=O)(=O)N(CC(=O)NCc1ccc2c(c1)OCO2)Cc1ccccc1	-20%	8.4µM*	-13%	-26%[12.7 µM]	18µM*	?
CNc1ncnc2c1ncn2[C@H]1C[C@H](OP(=O)(O)O)[C@H](COP(=O)(O)O)O1	28µM*	.	.	.	.	.
CCOC(=O)c1cc(C)n(CCc2ccccc2)c1C	1%	-6%	-7%	13%[59 µM]	-26%	20%
O=C(CNC(=O)c1ccccc1)OCC(=O)c1ccccc1	.	.	.	.	-1%[57.1 µM]	9%[57 µM]
C/C(=N\Nc1nc2c(s1)CCCC2)c1ccccc1	?	?	45µM*	?	?	?
